In PubChem BioAssay AID1159580 (chemical genetic matrix, 2015):
“And” between values parts separate entries of the source, which are not always exact repeats. Identical values can stand only once. Screen size: about 5,500 compounds; about 2,000 (36%) were called active. Not shown: some 18% with an inconclusive outcome. Rule as the data show it: active = normalized growth mostly below about 0.91 (no sharp cut-off); inconclusive = no clear call, values can overlap the other calls; inactive = mostly above about 0.92. The list shows a part of the results.

Assay: chemical genetic growth profiling, strain panel (AID 1159580);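 also: tested at 20 µM; growth read once vehicle control cultures reached saturation at 30 °C; 1 = growth at the plate median or of vehicle wells; lower values mean less growth of the strain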
Conditions: S. cerevisiae deletion strains, growth OD

Measured: normalized growth

O=C1C=CC2=C3c4cc(O)c(O)cc4C[C@@]3(O)COC2=C1
inactive: locus YAL021C, strain ccr4, hits give low values 0.965 | locus YAL026C, strain drs2, hits give low values 0.973 | locus YAL030W, strain snc1, hits give low values 0.979 | locus YBL061C, strain skt5, hits give low values 0.992 | locus YBR009C, strain hhf1, hits give low values 0.984 | locus YBR021W, strain FUR4, hits give low values 1.01 | locus YBR023C, strain chs3, hits give low values 0.99 | locus YBR171W, strain sec66, hits give low values 0.988 | locus YBR229C, strain ROT2, hits give low values 0.998 | locus YBR231C, strain swc5, hits give low values 0.978 | locus YBR279W, strain paf1, hits give low values 0.985 | locus YCL011C, strain gbp2, hits give low values 0.975 | locus YCL016C, strain dcc1, hits give low values 0.95 | locus YCL029C, strain bik1, hits give low values 1 | locus YCL061C, strain MRC1, hits give low values 0.98 | locus YCL069W, strain vba3, hits give low values 0.981 | locus YCR088W, strain abp1, hits give low values 0.99 | locus YDL005C, strain med2, hits give low values 0.966 | locus YDL035C, strain GPR1, hits give low values 1.03 | locus YDL040C, strain nat1, hits give low values 0.97 | locus YDL074C, strain BRE1, hits give low values 1 | locus YDL101C, strain DUN1, hits give low values 0.981 | locus YDL134C, strain PPH21, hits give low values 0.998 | locus YDL185W, strain tfp1, hits give low values 0.985 | locus YDL192W, strain arf1, hits give low values 1.01 | locus YDR001C, strain nth1, hits give low values 0.978 | locus YDR069C, strain doa4, hits give low values 0.94 | locus YDR101C, strain arx1, hits give low values 1.05 | locus YDR137W, strain rgp1, hits give low values 1.01 | locus YDR150W, strain NUM1, hits give low values 1 | locus YDR159W, strain sac3, hits give low values 0.986 | locus YDR162C, strain NBP2, hits give low values 1.03 | locus YDR195W, strain ref2 0.939 | locus YDR297W, strain sur2, hits give low values 0.981 | locus YDR318W, strain mcm21, hits give low values 0.998 | locus YDR334W, strain swr1, hits give low values 0.967 | locus YDR335W, strain msn5, hits give low values 0.969 | locus YDR388W, hits give low values 1 | locus YDR392W, strain spt3, hits give low values 0.95 | locus YDR502C, strain sam2, hits give low values 0.999 | locus YEL003W, strain gim4, hits give low values 0.989 | locus YEL037C, strain rad23, hits give low values 0.981 | locus YEL061C, strain CIN8 (second series), hits give low values 0.975 | locus YER015W, strain faa2, hits give low values 0.982 | locus YER016W, strain bim1, hits give low values 0.976 | locus YER110C, hits give low values 0.986 | locus YER111C, strain swi4, hits give low values 0.98 | locus YER155C, strain BEM2 (second series), hits give low values 0.972 | locus YER155C, strain BEM2, hits give low values 1.02 | locus YER167W, strain BCK2, hits give low values 1.01 | locus YFR010W, strain ubp6, hits give low values 0.963 | locus YGL078C, strain dbp3, hits give low values 0.967 | locus YGL086W, strain mad1, hits give low values 1.01 | locus YGL167C, strain pmr1, hits give low values 0.964 | locus YGL173C, strain kem1, hits give low values 0.977 | locus YGL227W, strain vid30, hits give low values 0.989 | locus YGL240W, strain doc1, hits give low values 0.985 | locus YGL248W, strain PDE1, hits give low values 0.981 | locus YGL253W, strain hxk2, hits give low values 0.978 | locus YGR135W, strain pre9, hits give low values 0.954 | locus YGR252W, strain gcn5, hits give low values 0.939 | locus YHR013C, strain ard1, hits give low values 0.954 | locus YHR027C, strain rpn1, hits give low values 0.972 | locus YHR030C, strain SLT2, hits give low values 1.03 | locus YHR079C, strain IRE1 (second series), hits give low values 1 | locus YHR079C, strain IRE1, hits give low values 1.02 | locus YHR094C, strain hxt1, hits give low values 0.994 | locus YHR129C, strain ARP1, hits give low values 0.997 | locus YHR142W, strain chs7, hits give low values 0.963 | locus YHR200W, strain rpn10, hits give low values 0.991 | locus YIL066C, strain RNR3, hits give low values 1.01 | locus YIL073C, strain SPO22, hits give low values 0.996 | locus YIL125W, strain kgd1, hits give low values 0.994 | locus YIR030C, strain dcg1, hits give low values 0.999 | locus YJL092W, strain hpr5, hits give low values 0.991 | locus YJL095W, strain BCK1 (second series), hits give low values 0.975 | locus YJL095W, strain BCK1, hits give low values 0.979 and 1.04 | locus YJL115W, strain asf1, hits give low values 0.975 | locus YJL129C, strain trk1, hits give low values 1 | locus YJL134W, strain LCB3, hits give low values 1.01 | locus YJL154C, strain vps35, hits give low values 0.981 | locus YJL164C, strain tpk1, hits give low values 0.962 | locus YJL166W, strain qcr8, hits give low values 0.979 | locus YJL168C, strain set2, hits give low values 0.996 | locus YJL187C, strain SWE1 (second series), hits give low values 0.96 | locus YJL187C, strain SWE1, hits give low values 0.988 | locus YJR043C, strain POL32, hits give low values 1.03
